Laboratory results published in PubChem BioAssay AID651813 (National Center for Advancing Translational Sciences (NCATS), 2012).
About 1,100 (52%) of roughly 2,100 compounds were called active. Roughly 27% stayed inconclusive and do not appear here. The set was probably picked from earlier hits. This is one part of the list. Values without a mark were called inactive. Calls follow the shape of the dose curve; as a rule, active = well fitted inhibition curve with a large enough effect; inconclusive = small, poorly fitted or top-dose-only effect; inactive = no such curve, though single readings can be large or run the other way.

Each molecule was assayed against DNA dC->dU-editing enzyme APOBEC-3G (Homo sapiens) (UniProt Q9HC16) (assay: qHTS for inhibitors of Vif-A3G interactions: Cherry picks counterscreen). Details: HeLa A3G-eYFP + Vif (tagged APOBEC3G with the HIV-1 protein that degrades it), eYFP fluorescence, 24 h.
DNA dC->dU-editing enzyme APOBEC-3G (Homo sapiens), sequence (Q9HC16 whole entry, looked up): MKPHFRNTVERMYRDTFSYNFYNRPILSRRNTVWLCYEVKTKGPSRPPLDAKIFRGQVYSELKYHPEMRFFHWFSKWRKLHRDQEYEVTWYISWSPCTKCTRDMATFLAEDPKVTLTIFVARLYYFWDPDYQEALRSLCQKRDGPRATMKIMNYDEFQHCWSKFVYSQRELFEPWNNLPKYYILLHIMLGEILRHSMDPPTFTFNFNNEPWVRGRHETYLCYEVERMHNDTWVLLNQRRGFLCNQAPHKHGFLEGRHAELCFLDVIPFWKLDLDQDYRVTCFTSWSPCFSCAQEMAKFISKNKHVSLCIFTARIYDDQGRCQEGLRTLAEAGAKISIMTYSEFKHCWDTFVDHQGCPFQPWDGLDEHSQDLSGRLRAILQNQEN
Summary of the method: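 Readout is eYFP fluorescence (488 nm excitation, 500-530 nm emission) measured on Acumen Explorer after 24 h compound exposure, several concentrations, at 37 deg C. Cells: HeLa stably co-expressing Vif and C-terminally eYFP-tagged A3G; MG132 positive control.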
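Also: hits raise yellow fluorescence by blocking Vif-driven A3G-eYFP degradation; nearly all actives have a fitted effect of over 70% in size.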
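For max response in this document: max response given as percent of control signal.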
Potency is read from the fitted curve at half-maximal effect.

Row | Compound | Potency | max response [%]
1 | COc1ccc(C(=O)c2sc3nc(C)cc(-c4cccs4)c3c2N)cc1 | 20.6 µM (active) | –
2 | COc1ccc(-c2cc3ccccc3oc2=O)cc1NC(=S)NC(=O)c1ccc2c(c1)OCCO2 | – | -2.77
3 | COc1cc2c(cc1OC)C(C)N(C(=O)c1cc(Cl)nc(Cl)c1)CC2 (stereo unspecified) | 12.5 µM (active) | –
4 | COc1cccc(OCc2nc3ncc(Br)cc3[nH]2)c1 | 3.14 µM (active) | –
5 | Cc1cccc(Cn2c(=O)n(CCCC(=O)NCc3ccco3)c(=O)c3ccccc32)c1 | 14 µM (active) | –
6 | COc1ccc(NC(=O)c2cc(-c3ccccc3OC)on2)cc1 | 3.14 µM (active) | –
7 | Cc1ccc(NC(=O)/C(C#N)=C\c2ccc(-c3ccc(Cl)cc3)o2)c(C)c1 | 5.8 µM (active) | –
8 | C(=C\c1c[nH]c2ccccc12)/c1nccc2ccccc12 | 10.3 µM (active) | –
9 | COc1ccc2ccccc2c1C1NC(=O)c2ccccc2N1 (stereo unspecified) | 4.98 µM (active) | –
10 | CCOC(=O)N1CCN(C(=O)c2ccccc2-c2ccccc2)CC1 | 5.59 µM (active) | –
11 | O=C(NCc1ccc2c(c1)OCO2)c1cc([N+](=O)[O-])ccc1N1CCCCC1 | 1.98 µM (active) | –
12 | Cc1ccc(C)c(C2NC(=O)c3ccccc3N2)c1 (stereo unspecified) | 7.9 µM (active) | –
13 | CCN(CC)c1ccc(C=NNc2ccc([N+](=O)[O-])cn2)cc1 | 1.3 µM (active) | –
14 | Cc1[nH]c2ccccc2c1/C=N/NC(=O)c1cc(-c2ccncc2)nc2ccccc12 | 9.94 µM (active) | –
15 | COc1ccccc1CCC(=O)Nc1ccc2c(c1)c(=O)n(C)n2Cc1ccc(F)cc1 | 17.7 µM (active) | –
16 | CC1C/C(=N\NC(N)=S)c2cc(Cl)ccc2S1 (stereo unspecified) | – | -16.7
17 | CC1(C)Cc2nc3sc4c(=O)n(CC(=O)NCc5ccccc5)cnc4c3cc2CO1 | 3.96 µM (active) | –
18 | COc1cc(Cl)c(C)cc1NC(=O)CN1CCN(C(=O)C2CC2)CC1 | – | -28.2
19 | Cc1noc(C)c1CSc1nc2ccccc2c(=O)n1-c1ccccc1 | 4.98 µM (active) | –
20 | CCOC(=O)c1c(CN(CC)CC)n(-c2ccccc2)c2ccc(O)cc12 | – | 2.24
21 | COc1cc2c(c(OC)c1OC)-c1ccc(N(C)CC(OC)OC)c(=O)cc1[C@@H](NC(C)=O)CC2 | 0.559 µM (active) | –

Row | Compound | Potency | max response [%]
22 | COc1ccc(-c2nnc(NC(=O)c3ccc([N+](=O)[O-])o3)o2)c(OC)c1 | – | -27.9
23 | O=C(N/N=C/c1ccc(Cl)cc1)c1cc(-c2cccnc2)nc2ccccc12 | 2.5 µM (active) | –
24 | CCOC(=O)CN1C(=O)S/C(=C/c2ccc(N3CCCCC3)o2)C1=O | – | 55
25 | CCc1cc[n+](-c2nc3ccccc3nc2[N-]S(=O)(=O)c2ccc(Br)s2)cc1 | 23.1 µM (active) | –
26 | O=C(O)c1ccccc1N/N=C/c1c(Sc2nnnn2-c2ccccc2)nc2ccccn2c1=O | 4.44 µM (active) | –
27 | Cc1cc2c(cc(C(=O)OCC(=O)NCc3cccs3)n2C(C)C)o1 | 6.27 µM (active) | –
28 | O=C(NCc1cccc(F)c1)c1cccc2c1C(=O)c1ccc(N3CCCC3)cc1S2(=O)=O | 17.7 µM (active) | –
29 | O=c1[nH]c2ccccc2nc1/C=C(\O)c1cccs1 | 4.61 µM (active) | –
30 | C=CCN1C=CC(=CC=C(C#N)C#N)C=C1 | 12.5 µM (active) | –
31 | COc1cccc(-c2cnc3c(NC=O)cc(-c4cc(OC)c(OC)c(OC)c4)cn23)c1 | 9.94 µM (active) | –
32 | C=C(C)CNC(=S)N/N=C1\CCCCc2ccccc21 | – | -14.6
33 | Nc1c(C(=O)N/N=C/c2ccc(F)cc2)oc2nc(-c3ccccc3)cc(-c3ccco3)c12 | 6.27 µM (active) | –
34 | CC(C)OC(=O)c1c2c(n3ccccc13)C(=O)c1ccccc1C2=O | 2.59 µM (active) | –
35 | Nc1c(C(=O)Nc2ccc(S(=O)(=O)N3CCCC3)cc2)sc2nc3ccc(OC(F)(F)F)cc3cc12 | 18.4 µM (active) | –
36 | CN(C)c1ccc(/C=C2\NC(=S)N(Cc3ccccc3)C2=O)cc1 | 2.5 µM (active) | –
37 | COc1cc(/C=C2/SC(=S)N(CCC(=O)Nc3ccccc3)C2=O)cc(OC)c1OC | 20.6 µM (active) | –
38 | Nc1c(C(=O)C2CC2)sc2nc(-c3cccs3)cc(C(F)(F)F)c12 | 0.461 µM (active) | –
39 | Cc1ccc2nc(/C(C#N)=C/c3ccc(-c4ccccc4C(=O)O)o3)[nH]c2c1 | – | 43.5
40 | Cc1ccccc1OCC(=O)NNC(=O)Nc1ccc(Cl)cc1 | 6.27 µM (active) | –
41 | CCOC(=O)N1CCN(C(=O)c2cc(-c3ccc(OCC)cc3)nc3ccccc23)CC1 | 7.04 µM (active) | –
42 | O=Cc1sc(Nc2ccccc2)nc1Cl | 20.6 µM (active) | –

Row | Compound | Potency | max response [%]
43 | Cc1cccc2cc3c(N)c(C(=O)Nc4ccc(N5CCOCC5)cc4)sc3nc12 | 14 µM (active) | –
44 | O=C(c1[nH]c(C(F)(F)F)nc1-c1ccccc1)N1CCN(c2ccccc2)CC1 | 3.53 µM (active) | –
45 | COc1ccc2c(c1)c1nc3ccccc3nc1n2CC(=O)OC(C)C | – | -18.3
46 | O=C(NC(=S)N1CCc2ccccc21)c1ccco1 | – | 4.59
47 | Cc1ccc2nc(-c3ccccn3)c(Nc3ccccc3C)n2c1 | – | 5.76
48 | CC[n+]1ccc(/C=C/c2c[nH]c3ccccc23)cc1 | 9.2 µM (active) | –
49 | CC1CCN(c2ccc3c(c2)S(=O)(=O)c2cccc(C(=O)NCc4cccc(F)c4)c2C3=O)CC1 | 14 µM (active) | –
50 | CSCC[C@H](NC(=O)[C@H](Cc1ccccc1)n1c(=O)[nH]c2ccccc2c1=O)C(=O)N1CCC[C@@H]1C(=O)O | – | 6.25
51 | Cc1cccc(C=Nc2ccccc2C(N)=O)c1 | 9.94 µM (active) | –
52 | ClCC1NCC(c2ccccc2Cl)c2c1[nH]c1ccccc21 (stereo unspecified) | – | -28
53 | CCCN1CCc2c(sc(NC(=O)c3ccc(S(=O)(=O)N4CCN(C(=O)OCC)CC4)cc3)c2C(N)=O)C1 | 23.1 µM (active) | –
54 | O=C1C=CC(O)(c2cc(=O)c3c(O)cc(O)cc3o2)C=C1 | 7.9 µM (active) | –
55 | Cc1ccc(-n2nc3c(N4CCCC(C(=O)NCc5ccccc5C)C4)nnc(C)c3c2C)cc1 (stereo unspecified) | – | -1.78
56 | CCOc1cc(C#N)c(NC(=O)c2cccnc2)cc1OCC | 7.04 µM (active) | –
57 | O=[N+]([O-])c1ccc(C2=Nc3cc(Cl)ccc3OC2)cc1 | – | -16.9
58 | COc1ccccc1NS(=O)(=O)c1cc([N+](=O)[O-])ccc1N/N=C/c1c(C)[nH]c2ccccc12 | 2.8 µM (active) | –
59 | Cc1noc(C)c1COc1cccc(C(=O)OC(C)C(=O)Nc2ccc3c(c2)OCO3)c1 (stereo unspecified) | 3.53 µM (active) | –
60 | O=c1c[n+]([O-])c2ccccc2n1OCc1c(F)cccc1F | 19.8 µM (active) | –
61 | Cc1nonc1NC(=O)CSc1nc2c(C)cccc2cc1C#N | 20.6 µM (active) | –
